Some test systems named below: SR leukemia; RPMI-8226 leukemia; OVCAR-8 ovarian; OVCAR-5 ovarian; OVCAR-4 ovarian; SK-OV-3 ovarian; IGROV1 ovarian; HS 578T breast; NCI/ADR-RES ovarian; T-47D breast; MDA-MB-435 melanoma; SW-620 colon; MCF7 breast; HCT-116 colon; HCC-2998 colon; KM12 colon; BT-549 breast.
Assay in all cases: NCI-60 one-dose screen, 48 h (100 = growth as untreated, 0 = no growth, -100 = all killed)
Holding throughout (details): 10 µM unless noted

Molecules are shown by their SMILES. The panel holds about 83,000 compounds, 20% with a hit somewhere; the sample as a whole holds those more often.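 Method: cells in 96-well plates; compound added at one concentration; 48 h incubation; percent growth measured; values under 10 scored active.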 Values without a mark were called inactive. Calls of active or inactive are those of the source.

The values below come from PubChem BioAssay (NCI).

In the case of `O=C1/C(=C/C=C/c2ccco2)SC(=S)N1c1ccccc1`, the growth is 43.8% in the experiment with SR leukemia; 53.6% in the experiment with RPMI-8226 leukemia; 66.4% with OVCAR-8 ovarian; 88% with OVCAR-5 ovarian; 90.9% with OVCAR-4 ovarian; 110% with SK-OV-3 ovarian. In addition, the growth in the experiment on IGROV1 ovarian was 44.3%; in the experiment on HS 578T breast, 102%; in the experiment with NCI/ADR-RES ovarian, 51.2%; in the experiment on T-47D breast, 76.8%; with MDA-MB-435 melanoma it was 89.1%; in the experiment on SW-620 colon it was 98.9%. For the same compound, the growth in the experiment with MCF7 breast was 57.4%; with HCT-116 colon, 35.3%; in the experiment with HCC-2998 colon, 87.3%; in the experiment with KM12 colon it was 94.4%.
In the case of `CCC(NC(c1cc2cccc3ccc4cccc1c4c32)c1nnnn1C(C)(C)C)C1CCCCC1` (stereo not given), the growth in the experiment on SR leukemia was 40.9%; in the experiment on RPMI-8226 leukemia it was 28.1%; with OVCAR-8 ovarian, 73.2%; in the experiment with OVCAR-5 ovarian, 84.6%; in the experiment with OVCAR-4 ovarian, 46.5%; in the experiment with SK-OV-3 ovarian, 70.8%. Further, the growth in the experiment on IGROV1 ovarian was 65.2%; in the experiment on HS 578T breast it was 84.5%; in the experiment on NCI/ADR-RES ovarian, 74.4%; in the experiment on T-47D breast, 74.6%; in the experiment on MDA-MB-435 melanoma, 60%; in the experiment with SW-620 colon, 61.5%. In addition, the growth with MCF7 breast was 48.2%; in the experiment on HCT-116 colon, 40.6%; in the experiment on HCC-2998 colon it was 90.3%; in the experiment on KM12 colon, 67.8%.
In the case of `Cn1cc(-c2nnc(N)nc2-c2c[nH]c3ccc(F)cc23)c2cc(F)ccc21`, the growth with SR leukemia is 41.1%; with RPMI-8226 leukemia it was 65.6%; in the experiment on OVCAR-8 ovarian it was 90.3%; in the experiment on OVCAR-5 ovarian, 109%; in the experiment with OVCAR-4 ovarian it was 98.4%; in the experiment with SK-OV-3 ovarian, 88.4%. In addition, the growth was 35.7% in the experiment with IGROV1 ovarian; 84.1% in the experiment with HS 578T breast; 86.7% with NCI/ADR-RES ovarian; 26.1% in the experiment with T-47D breast; 94.8% in the experiment on MDA-MB-435 melanoma; 59.8% in the experiment on SW-620 colon. Also, the growth in the experiment on MCF7 breast was 30.4%; in the experiment with HCT-116 colon, 62.1%; with HCC-2998 colon it was 93.1%; with KM12 colon it was 74.5%.
In the case of `CN(C)CCCOc1ccc2c(c1)CN(C(=O)c1cc(C(=O)N3Cc4cccc(F)c4C3)ccc1O)C2`, the growth with SR leukemia is 96.8%; in the experiment on RPMI-8226 leukemia, 98.9%; with OVCAR-8 ovarian, 101%; in the experiment with OVCAR-5 ovarian, 108%; with OVCAR-4 ovarian it was 99%; in the experiment on SK-OV-3 ovarian, 112%. The growth in the experiment on IGROV1 ovarian is 113%; in the experiment on HS 578T breast, 92.9%; with NCI/ADR-RES ovarian it was 107%; in the experiment on T-47D breast it was 100%; in the experiment on BT-549 breast, 125%; in the experiment with MDA-MB-435 melanoma it was 103%. Also, the growth in the experiment with SW-620 colon is 105%; with MCF7 breast, 83.2%; with HCT-116 colon it was 106%; in the experiment with HCC-2998 colon it was 114%; with KM12 colon, 106%.
Take `CC(C)(C)CC(C)(C)n1nnnc1C(Nc1nccs1)c1cc2cccc3ccc4cccc1c4c32` (stereo not given): the growth is 96.6% in the experiment on SR leukemia; 104% in the experiment with RPMI-8226 leukemia; 100% in the experiment with OVCAR-8 ovarian; 84.6% in the experiment with OVCAR-5 ovarian; 99.7% in the experiment with OVCAR-4 ovarian; 103% in the experiment with SK-OV-3 ovarian. In addition, the growth in the experiment with IGROV1 ovarian is 93.5%; with HS 578T breast it was 93.8%; with NCI/ADR-RES ovarian, 98%; in the experiment with T-47D breast, 75.4%; in the experiment with MDA-MB-435 melanoma, 102%; in the experiment on SW-620 colon, 101%. Also, the growth with MCF7 breast was 75.3%; in the experiment on HCT-116 colon it was 97.7%; in the experiment on HCC-2998 colon, 103%; in the experiment on KM12 colon, 99.5%.
Turning to `NS(=O)(=O)c1ccc(-n2cc(-c3cccc(NC(=O)c4ccc(N5CCOCC5)c(C(F)(F)F)c4)c3)nn2)cc1`, the growth in the experiment on SR leukemia is 4.3% (active); with RPMI-8226 leukemia, 10.2%; with OVCAR-8 ovarian, 42.7%; in the experiment with OVCAR-5 ovarian, 67.8%; in the experiment on OVCAR-4 ovarian, 15%; in the experiment on SK-OV-3 ovarian, 69.9%. The growth was 40.3% in the experiment with IGROV1 ovarian; 48.9% in the experiment on HS 578T breast; 82.4% with NCI/ADR-RES ovarian; 4.61% (active) in the experiment on T-47D breast; 73.2% with BT-549 breast; 62.9% in the experiment on MDA-MB-435 melanoma. For the same compound, the growth was 64.5% in the experiment with SW-620 colon; 36.9% in the experiment on MCF7 breast; 32.5% with HCT-116 colon; 66% in the experiment on HCC-2998 colon; 25.8% in the experiment with KM12 colon.
With `COc1cc(-c2ccc3ncnc(NCc4ccccc4)c3c2)cnc1OC`, the growth was 62.1% with SR leukemia; 34.5% in the experiment with RPMI-8226 leukemia; 70.7% in the experiment with OVCAR-8 ovarian; 28.9% in the experiment on OVCAR-5 ovarian; 65.3% in the experiment with OVCAR-4 ovarian; 43.2% in the experiment on SK-OV-3 ovarian. Besides, the growth in the experiment with IGROV1 ovarian was -31.8% (active); in the experiment with HS 578T breast, 20%; in the experiment on NCI/ADR-RES ovarian, 68.3%; with T-47D breast, 2.37% (active); in the experiment on MDA-MB-435 melanoma it was 77.1%; in the experiment with SW-620 colon it was 74.6%. For the same compound, the growth in the experiment on MCF7 breast is 27%; in the experiment with HCT-116 colon, 78.1%; in the experiment on HCC-2998 colon, 73.2%; in the experiment with KM12 colon, 95.2%.
Consider `COc1cc(-c2nn(C(C)(C)C)cc2-c2ccnc(NCCCNS(=O)(=O)c3ccc(Cl)cc3)n2)ccc1Cl`, for which the growth in the experiment on SR leukemia was 37.7%; in the experiment with RPMI-8226 leukemia, 66.1%; in the experiment with OVCAR-8 ovarian it was 73.3%; in the experiment on OVCAR-5 ovarian it was 79.5%; in the experiment with OVCAR-4 ovarian it was 39.2%; with SK-OV-3 ovarian it was 93.9%. Moreover, the growth was 50.8% in the experiment on IGROV1 ovarian; 70.5% with HS 578T breast; 67% in the experiment with NCI/ADR-RES ovarian; 64.2% in the experiment on T-47D breast; 72.2% in the experiment on MDA-MB-435 melanoma; 91.1% in the experiment on SW-620 colon. The growth in the experiment on MCF7 breast was 52.2%; in the experiment on HCT-116 colon, 39%; with HCC-2998 colon it was 108%; in the experiment on KM12 colon, 68.8%.
